# Measured values reported in the supplement of paper PMC8728848.
# The full list was thinned out, with the strongest signals kept by preference.
# B1: PX9961A-pdi-456-24-456 (Parabacteroides distasonis) (protein)
# chain: KTSSTQLPTIDAISSVADLTNAVNGVYEQQATEVGSYGAEFTLLADLRSGDFQSISTVNHAGPMYRYQTGKNDEMVYSFYKLFYNSLARLNNVLAAAENLEGADVDILKGELYAMRALYHFDLARVFAKLPSTTDMNDLGIVLSTEVYPTDYIGTRATLQQTYDQILKDIETALPLLSKDKQTGHINYWGALAIRARAYLYLEKNKEALADCKEIIASSPYKLYTRDEYIGAWDKEGTNEAIFEILVTPNYNAQRNSIGYFTHASGYGECAATESFLEELAKHPGDIRTELFAKETDNGYDGTYPQKYKGRDGQIYVNNPKVVRLSEVYLIAAEAALKAGDTSAAAGYMNTLRKNRIENYTDVASITLDDILLERRLELFTEGHTAWDAWRNGKSVNNKFVGEVKPGDYRTIMAIPIGEITVSRGQLIQNPGY
# Tests used:
# Experiment in all cases: glycan array binding signal (z-score within array); higher = stronger binding
# Conditions in all cases: glycan notation: IUPAC condensed, linker removed
# [1] = target: Fuc(a1-2)Gal(b1-3)GalNAc(b1-3)Gal(a1-4)Gal(b1-4)Glc
# Procedure, shortened: (§1)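 Glycan array binding is given as a within-array Z-score, which can be read as non-binding when negative. The arrays, 3228 of them, came from the Consortium for Functional Glycomics database and were retained only where the protein sequence was available. Z-scores were averaged across arrays of the same protein sequence at different concentrations or buffers and across linkers.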
# [2] = target: Fuc(a1-2)Gal(b1-3)GlcNAc6S
# Procedure, shortened: as §1
# [3] = target: Fuc(a1-2)Gal(b1-3)[Fuc(a1-4)]GlcNAc(b1-2)Man(a1-3)[Fuc(a1-2)Gal(b1-3)[Fuc(a1-4)]GlcNAc(b1-2)Man(a1-6)]Man(b1-4)GlcNAc(b1-4)[Fuc(a1-6)]GlcNAc(b1-4)[Fuc(a1-6)]GlcNAc
# Procedure, shortened: as §1
# [4] = target: Fuc(a1-2)Gal(b1-4)GlcNAc(b1-3)Gal(b1-4)GlcNAc(b1-3)Gal(b1-4)GlcNAc
# Procedure, shortened: as §1
# [5] = target: Fuc(a1-2)Gal6S(b1-4)Glc6S
# Procedure, shortened: as §1
# Fuc(a1-2)[Gal(a1-3)]Gal = target: Fuc(a1-2)[Gal(a1-3)]Gal
# Procedure, shortened: as §1
# [6] = target: Fuc(a1-2)[GalNAc(a1-3)]Gal(b1-4)[Fuc(a1-3)]GlcNAc(b1-3)GalNAc
# Procedure, shortened: as §1
# [7] = target: Fuc(a1-3)[Gal3S(b1-4)]GlcNAc6S
# Procedure, shortened: as §1
# Fuc(a1-4)GlcNAc = target: Fuc(a1-4)GlcNAc
# Procedure, shortened: as §1
# [8] = target: Gal(a1-3)Gal(b1-4)GlcNAc(b1-2)Man(a1-3)[Gal(a1-3)Gal(b1-4)GlcNAc(b1-2)Man(a1-6)]Man(b1-4)GlcNAc(b1-4)GlcNAc
# Procedure, shortened: as §1
# [9] = target: Gal(a1-3)Gal(b1-4)[Fuc(a1-3)]GlcNAc(b1-2)Man(a1-3)[Gal(a1-3)Gal(b1-4)[Fuc(a1-3)]GlcNAc(b1-2)Man(a1-6)]Man(b1-4)GlcNAc(b1-4)GlcNAc
# Procedure, shortened: as §1
# Gal(a1-3)GalNAc = target: Gal(a1-3)GalNAc
# Procedure, shortened: as §1
# [10] = target: Gal(a1-4)Gal(b1-4)GlcNAc(b1-2)Man(a1-3)[Gal(a1-4)Gal(b1-4)GlcNAc(b1-2)Man(a1-6)]Man(b1-4)GlcNAc(b1-4)GlcNAc
# Procedure, shortened: as §1
# [11] = target: Gal(a1-4)Gal(b1-4)GlcNAc(b1-3)Gal(b1-4)Glc
# Procedure, shortened: as §1
# [12] = target: Gal(b1-3)GlcNAc(b1-3)Gal(b1-4)GlcNAc(b1-2)[Gal(b1-3)GlcNAc(b1-3)Gal(b1-4)GlcNAc(b1-6)]Man(a1-6)[Gal(b1-3)GlcNAc(b1-3)Gal(b1-4)GlcNAc(b1-2)Man(a1-3)]Man(b1-4)GlcNAc(b1-4)[Fuc(a1-6)]GlcNAc
# Procedure, shortened: as §1
# [13] = target: Gal(b1-4)GalNAc(b1-3)[Fuc(a1-2)]Gal(b1-4)GlcNAc
# Procedure, shortened: as §1
# [14] = target: Gal(b1-4)GlcNAc(b1-2)[Gal(b1-4)GlcNAc(b1-6)]Man(a1-6)[Gal(b1-4)GlcNAc(b1-2)Man(a1-3)]Man(b1-4)GlcNAc(b1-4)[Fuc(a1-6)]GlcNAc
# Procedure, shortened: as §1
# [15] = target: Gal(b1-4)GlcNAc(b1-3)Gal(b1-3)GalNAc
# Procedure, shortened: as §1
# [16] = target: Gal(b1-4)GlcNAc(b1-3)Gal(b1-4)GlcNAc(b1-2)Man(a1-3)[Gal(b1-4)GlcNAc(b1-3)Gal(b1-4)GlcNAc(b1-2)Man(a1-6)]Man(b1-4)GlcNAc(b1-4)GlcNAc
# Procedure, shortened: as §1
# [17] = target: Gal(b1-4)GlcNAc(b1-3)Gal(b1-4)GlcNAc(b1-2)Man(a1-3)[Gal(b1-4)GlcNAc(b1-3)Gal(b1-4)GlcNAc(b1-2)Man(a1-6)]Man(b1-4)GlcNAc(b1-4)[Fuc(a1-6)]GlcNAc
# Procedure, shortened: as §1
# [18] = target: Gal(b1-4)GlcNAc(b1-3)Gal(b1-4)GlcNAc(b1-3)Gal(b1-4)GlcNAc(b1-2)[Gal(b1-4)GlcNAc(b1-3)Gal(b1-4)GlcNAc(b1-3)Gal(b1-4)GlcNAc(b1-6)]Man(a1-6)[Gal(b1-4)GlcNAc(b1-3)Gal(b1-4)GlcNAc(b1-3)Gal(b1-4)GlcNAc(b1-2)Man(a1-3)]Man(b1-4)GlcNAc(b1-4)[Fuc(a1-6)]GlcNAc
# Procedure, shortened: as §1
# [19] = target: Gal(b1-4)GlcNAc(b1-3)Gal(b1-4)GlcNAc(b1-3)Gal(b1-4)GlcNAc(b1-3)Gal(b1-4)GlcNAc(b1-2)Man(a1-3)[Gal(b1-4)GlcNAc(b1-3)Gal(b1-4)GlcNAc(b1-3)Gal(b1-4)GlcNAc(b1-3)Gal(b1-4)GlcNAc(b1-2)Man(a1-6)]Man(b1-4)GlcNAc(b1-4)GlcNAc
# Procedure, shortened: as §1
# [20] = target: Gal(b1-4)GlcNAc(b1-3)Gal(b1-4)GlcNAc(b1-3)Gal(b1-4)GlcNAc(b1-3)Gal(b1-4)GlcNAc(b1-2)Man(a1-3)[Gal(b1-4)GlcNAc(b1-3)Gal(b1-4)GlcNAc(b1-3)Gal(b1-4)GlcNAc(b1-3)Gal(b1-4)GlcNAc(b1-2)Man(a1-6)]Man(b1-4)GlcNAc(b1-4)[Fuc(a1-6)]GlcNAc
# Procedure, shortened: as §1
# [21] = target: Gal(b1-4)GlcNAc(b1-3)Gal(b1-4)GlcNAc(b1-3)Gal(b1-4)GlcNAc(b1-3)Gal(b1-4)GlcNAc(b1-3)Gal(b1-4)GlcNAc(b1-2)Man(a1-3)[Gal(b1-4)GlcNAc(b1-3)Gal(b1-4)GlcNAc(b1-3)Gal(b1-4)GlcNAc(b1-3)Gal(b1-4)GlcNAc(b1-3)Gal(b1-4)GlcNAc(b1-2)Man(a1-6)]Man(b1-4)GlcNAc(b1-4)GlcNAc
# Procedure, shortened: as §1
# [22] = target: Gal(b1-4)GlcNAc(b1-3)Gal(b1-4)GlcNAc(b1-3)Gal(b1-4)GlcNAc(b1-3)Gal(b1-4)GlcNAc(b1-3)Gal(b1-4)GlcNAc(b1-3)Gal(b1-4)GlcNAc(b1-2)Man(a1-3)[Gal(b1-4)GlcNAc(b1-3)Gal(b1-4)GlcNAc(b1-3)Gal(b1-4)GlcNAc(b1-3)Gal(b1-4)GlcNAc(b1-3)Gal(b1-4)GlcNAc(b1-3)Gal(b1-4)GlcNAc(b1-2)Man(a1-6)]Man(b1-4)GlcNAc(b1-4)GlcNAc
# Procedure, shortened: as §1
# [23] = target: Gal(b1-4)GlcNAc(b1-3)Gal(b1-4)GlcNAc(b1-3)GalNAc
# Procedure, shortened: as §1
# Gal3S(b1-4)Glc = target: Gal3S(b1-4)Glc
# Procedure, shortened: as §1
# GalNAc(a1-3)Gal = target: GalNAc(a1-3)Gal
# Procedure, shortened: as §1
# [24] = target: GalNAc(b1-3)Gal(a1-4)Gal(b1-4)GlcNAc(b1-3)Gal(b1-4)Glc
# Procedure, shortened: as §1
# Glc(b1-6)Glc = target: Glc(b1-6)Glc
# Procedure, shortened: as §1
binder,measurement,setting,value
B1,glycan array binding signal (z-score),[1],-0.216
same,glycan array binding signal (z-score),[2],0.178
same,glycan array binding signal (z-score),[3],0.196
same,glycan array binding signal (z-score),[4],-0.148
same,glycan array binding signal (z-score),[5],-0.221
same,glycan array binding signal (z-score),Fuc(a1-2)[Gal(a1-3)]Gal,1.54
same,glycan array binding signal (z-score),[6],0.753
same,glycan array binding signal (z-score),[7],-0.41
same,glycan array binding signal (z-score),Fuc(a1-4)GlcNAc,7.24
same,glycan array binding signal (z-score),[8],0.21
same,glycan array binding signal (z-score),[9],0.63
same,glycan array binding signal (z-score),Gal(a1-3)GalNAc,-0.152
same,glycan array binding signal (z-score),[10],0.514
same,glycan array binding signal (z-score),[11],0.043
same,glycan array binding signal (z-score),[12],1.83
same,glycan array binding signal (z-score),[13],-0.317
same,glycan array binding signal (z-score),[14],2.12
same,glycan array binding signal (z-score),[15],-0.575
same,glycan array binding signal (z-score),[16],2.2
same,glycan array binding signal (z-score),[17],2.48
same,glycan array binding signal (z-score),[18],2.11
same,glycan array binding signal (z-score),[19],0.035
same,glycan array binding signal (z-score),[20],6.49
same,glycan array binding signal (z-score),[21],2.59
same,glycan array binding signal (z-score),[22],7.59
same,glycan array binding signal (z-score),[23],0.087
same,glycan array binding signal (z-score),Gal3S(b1-4)Glc,-0.121
same,glycan array binding signal (z-score),GalNAc(a1-3)Gal,3.31
same,glycan array binding signal (z-score),[24],0.012
same,glycan array binding signal (z-score),Glc(b1-6)Glc,-0.218
